From PubChem BioAssay
This is a sample that favours compounds with a hit; in the whole collection about 6.5% have one here.
VACV Venus inh = qHTS for Stage-Specific Inhibitors of Vaccinia Orthopoxvirus: Venus Reporter Primary qHTS; Vaccinia virus Venus reporter expression, fluorescence; Potency, µM (highest dose often 36.5 µM), for inactives: at the top dose activity change, negative = inhibition, most hits filed as inhibitors; actives 0.46% (n = 330,000); AID 720580, 2013; calls by dose curve; tested in A549 cells; further: potency means the concentration at half of the fitted maximal effect; on the % scale 0 is the no-effect control and ±100 the full control effect; nearly all actives have a fitted effect of over 30% in size
FMDV antiviral = High Throughput Screening for Foot and Mouth Disease Virus Antivirals. FMDV antiviral cell-based qHTS. Potency, µM (doses to about 57.9 µM), for the others: at the top dose activity change, negative = inhibition, usual class: inhibitors. actives 1.2% (n = 410,000). AID 1159524, 2015; calls by dose curve; tested in HEK293T cells; further: read-out not given here; potency means the concentration at half of the fitted maximal effect; on the % scale 0 is the no-effect control and ±100 the full control effect; nearly all actives have a fitted effect of over 45% in size
VACV mCherry inh = qHTS for Stage-Specific Inhibitors of Vaccinia Orthopoxvirus: mCherry Reporter Primary qHTS | Vaccinia virus mCherry reporter infection, fluorescence | Potency, µM (titrated, usually from 36.5 µM), for inactives: at the highest dose activity change, negative = inhibition, actives largely listed as inhibitors | actives 0.63% (n = 310,000) | AID 720579, 2013; calls by dose curve; tested in A549 cells; further: potency means the concentration at half of the fitted maximal effect; on the % scale 0 is the no-effect control and ±100 the full control effect; nearly all actives have a fitted effect of over 35% in size
Marburg entry inh = qHTS for inhibitors of binding or entry into cells for Marburg Virus. Marburg virus pseudotyped entry inhibition, cell reporter. Potency, µM (doses to about 37.8 µM), inactives show at the highest dose activity change, negative = inhibition, most hits filed as inhibitors. actives 1.8% (n = 300,000). AID 540276, 2011; calls by dose curve; tested in HEK293 cells; further: potency means the concentration at half of the fitted maximal effect; on the % scale 0 is the no-effect control and ±100 the full control effect
HCMV inh = qHTS Assay for inhibitors of the human cytomegalovirus (HCMV). activity change, negative = inhibition, % at 57.5 µM. actives 4.5% (n = 410,000). HFF cells, HCMV-luciferase reporter, 72 h; active compounds read low; in the data active means activity change below about -60%; inconclusive means no clear call, values can overlap the other calls; inactive means above about -39%; further: on the % scale 0 is the no-effect control and ±100 the full control effect
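Two compound doses tested in HFFs infected with HCMV-luciferase, MOI 1 PFU/cell, 72 h at 37C. Lysate luminescence read with OneGlo; data normalized against buffer-only and 10uM Salinomycin inhibitor controls.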
Lassa entry inh = qHTS for Inhibitors of binding or entry into cells for Lassa Virus; Lassa virus pseudotype entry inhibition, cell reporter; Potency, µM (doses to about 37.9 µM), for the others: at the top dose activity change, negative = inhibition, hits mostly inhibitors; actives 1.2% (n = 300,000); AID 540256, 2011; calls by dose curve; tested in HEK293 cells; further: potency means the concentration at half of the fitted maximal effect; on the % scale 0 is the no-effect control and ±100 the full control effect; nearly all actives have a fitted effect of over 50% in size
G2M arrest HeLa = Cell cycle validation with wells to cells screening paradigm | shares compounds with Marburg entry inh | HeLa cell cycle G2/M arrest, Hoechst DNA content imaging | Potency, µM, most hits filed as inhibitors | actives 60% (n = 25) | AID 2441, 2010
WI-38 cytotox = High Content Assay for Compounds that inhibit the Assembly of the Perinucleolar Compartment: WI-38 Cytotoxicity. shares compounds with Marburg entry inh. WI-38 normal lung fibroblasts, ATPLite luminescence ATP viability, 24 h. Potency, µM (series often up to 46.1 µM), for the others: at the highest dose activity change, negative = cytotoxicity, most hits filed as inhibitors. 120 tested, under 10 active
PNC assembly inh = High Content Assay for Compounds that inhibit the Assembly of the Perinucleolar Compartment: Confirmation of PNC Inhibition | actives 50% (n = 120) | shares compounds with Marburg entry inh | PC3M PTB-GFP, PNC prevalence imaging, 16 h | Potency, µM (series often up to 46.1 µM), inactives show at the top dose activity, negative = PNC inhibition, hits mostly inhibitors
PC3M caspase = High Content Assay for Compounds that inhibit the Assembly of the Perinucleolar Compartment: PC3M Caspase 3/7 Activation; shares compounds with Marburg entry inh; PC3M-GFP caspase 3/7 activation, luminescence, 24 h; activity change, positive = activation, % at 46.1 µM; 120 tested, under 10 active
Numbers without * were called inactive; i = inactive; ? = inconclusive; nt = not tested or not shown; ! = not active in a repeat; [ ] = another dose, or the depositor's remark. Unless noted, the call rests on the fitted dose curve; in most records, active means well fitted curve in the direction sought with a large enough effect; inconclusive means small, poorly fitted or top-dose-only effect, or another doubt; inactive means no such curve, though single readings can be large; an effect the other way counts as inactive or inconclusive.

SMILES | VACV Venus inh | FMDV antiviral | VACV mCherry inh | Marburg entry inh | HCMV inh | Lassa entry inh | WI-38 cytotox | PNC assembly inh | PC3M caspase | others
COc1cc2c(cc1O)CCC1C2CC[C@]2(C)[C@@H](O)CC[C@@H]12 (some centres not stated) | nt | nt | nt | ? | nt | nt | nt | nt | nt | G2M arrest HeLa=1.1*
Cc1ccc(-n2cc(-c3ccccc3)c3c(NN4CCOCC4)ncnc32)cc1 | ? | -21% | ? | 3% | ? | -9% | 16% | -20% | -2
O=C(Nc1cccc(S(=O)(=O)N2CCCCCC2)c1)c1ccc2c(c1)OCO2 | ? | -2% | -24% | ? | -62* | ? | -14% | -30% | -8
CC1CCN(S(=O)(=O)c2ccc3nc(NCc4ccccc4)ccc3c2)CC1 | -10% | 11% | -17% | nt | -32 | ? | nt | nt | nt
Cc1nc2ccccc2c(=O)n1/N=C/c1ccccn1 | -2% | nt | -11% | 18% | ? | 26% | nt | nt | nt
COc1ccccc1N1CCN(C(CNC(=O)C(=O)NCc2ccc(F)cc2)c2cccnc2)CC1 (configuration not stated) | -25% | ? | -19% | nt | -28 | ? | nt | nt | nt
C#C[C@]1(O)CC[C@H]2[C@@H]3CCC4=CC(=O)CC[C@]4(C)[C@H]3CC[C@@]21C | -20% | -5% | -9% | -1% | 68 | 2% | nt | nt | nt
COc1ccc(C(=O)Oc2c(Sc3ccc(Cl)cc3)c(C)nn2C(C)(C)C)cc1OC | -16% | ? | -20% | 1%[46.1 µM] | -28 | -28%[46.1 µM] | nt | nt | nt
COc1ccc(-c2csc(NC(=O)c3ccc(OCC(=O)N4CCOCC4)c(OC)c3)n2)cc1 | -19% | ? | -18% | ? | -24 | ? | 2% | ? | -8
COc1ccc(-c2cc(C#N)nc(N3CCN(C)CC3)n2)cc1 | -13% | -17% | -4% | ? | -24 | 14% | 22% | ? | -8
CCOC(=O)Cn1c(-c2nonc2NC(=O)c2ccccc2F)nc2ccccc21 | 10% | -17% | 10µM* | 0.28µM* | -98* | 0.28µM* | ? | 4.5µM* | 1
Nc1nc(N)c2nc(-c3ccccc3)c(N)nc2n1 | ? | -21% | ? | 2.8µM*! | ? | ? | nt | nt | nt | G2M arrest HeLa=10*
CSc1nnc2c3ccccc3n(CCc3ccccc3)c2n1 | nt | ? | nt | 0.58µM* | -98* | 1µM* | -4% | 5µM* | -1
CCN=c1scc(-c2ccccc2)n1/N=C/c1ccccn1 | 5% | ? | 5.6µM* | ? | nt | 1.5µM* | 16µM* | 4µM* | -24
O=C(Nc1cccc(S(=O)(=O)N2CCCC2)c1)c1ccc2c(c1)OCO2 | -9% | -7% | -10% | 0% | 18 | -9% | nt | nt | nt
CSc1cccc(Nc2cc(C(=O)NCCCN(C)c3ccccc3)c3ccccc3n2)c1 | -16% | -21% | -20% | nt | 12 | -10%[46.1 µM] | nt | nt | nt
CC[C@]1(O)C[C@@H]2CN(CCc3c([nH]c4ccccc34)[C@](C(=O)OC)(c3cc4c(cc3OC)N(C=O)[C@H]3[C@@](O)(C(=O)OC)[C@H](C(=O)OC)[C@@]5(CC)C=CCN6CC[C@]43[C@H]65)C2)C1 | nt | 4% | nt | nt | nt | nt | nt | nt | nt
Cc1ccc(Cl)cc1N(CC(=O)N1CCOCC1)S(C)(=O)=O | nt | 4% | nt | nt | -8 | nt | nt | nt | nt
COc1ccc(-n2c(SC(C)C(=O)Nc3ncc(Cl)cc3Cl)nc3ccccc32)cc1 (configuration not stated) | -7% | -13% | ? | ? | -85* | 0.25µM* | ? | 3.2µM* | 4
C/C(=N/OCO/N=C(\C)c1ccc(F)cc1F)c1ccc(F)cc1F | -13% | -18% | i | 10% | -34 | 22% | nt | nt | nt
Cc1ccc(C(C)C)c(OCc2ccc(C(=O)N/N=C/c3ccc(O)cc3O)cc2)c1 | ? | 0% | 1.6µM* | 6.3µM* | -97* | ? | -7% | ? | -2
CC(=O)Nc1ccc(S(=O)(=O)Oc2ccc3c(c2)C(C)=CC(C)(C)N3)cc1 | nt | nt | nt | ? | nt | 0.82µM* | -10% | 5µM* | -5
CN(C)c1ccc(N=Nc2ccccc2C(=O)OCC(=O)N(C)C2CCCCC2)cc1 | -20% | 11% | i | ? | 34 | ? | nt | nt | nt
COc1cc(NC(=S)NC(=O)c2cc(C)cc(C)c2)ccc1NC(=O)c1cccs1 | -17% | -8% | -15% | ? | -29 | -16% | nt | nt | nt
NCC1OC(n2cnc3c(=O)[nH]c(N)nc32)C(O)C1O (configuration not stated) | 0% | -1% | i | nt | nt | nt | nt | nt | nt
SMILES | VACV Venus inh | FMDV antiviral | VACV mCherry inh | Marburg entry inh | HCMV inh | Lassa entry inh | WI-38 cytotox | PNC assembly inh | PC3M caspase | others
C#CCn1c(C)cc(C)c(S(=O)(=O)c2ccccc2)c1=O | -9% | 58% | -4% | 5%[46.1 µM] | 69 | 10% | nt | nt | nt
Cc1nc2ccc(S(=O)(=O)N(CC(=O)Nc3ccc(F)cc3F)Cc3ccccc3)cc2s1 | -15% | -12% | -6% | nt | -1 | -12%[46.1 µM] | nt | nt | nt
COc1cc(C(=O)Nc2nc(-c3ccc(F)cc3)cs2)ccc1OCC(=O)N1CCOCC1 | nt | -63% | nt | ? | ? | ? | nt | nt | nt
CC1=CC(C)(C)Nc2ccc(OS(=O)(=O)c3ccc(C)cc3)cc21 | nt | -23% | nt | -17% | -37 | -14% | nt | nt | nt
N=c1scc(-c2ccccc2)n1/N=C/c1ccco1 | -12% | 33% | -2% | ? | 8 | -19% | nt | nt | nt
COc1ccc(CCNC(=O)C2CC2)cc1OC | -12% | nt | i | -2% | 8 | 1% | nt | nt | nt
